# RPL19A TOR yeast = modulators of TOR pathway RPL19A-GFP in S. cerevisiae; hit rate 0.3% among 330,000; AID 2025; S. cerevisiae RPL19A-GFP strain, flow cytometry, 3 h; hits give low values; percent response vs DMSO, % at 10 µM;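 active = percent response vs DMSO below 50%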;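 note: median channel GFP fluorescence of the barcoded RPL19A-GFP strain; ratio of sample median GFP to plate DMSO average so 100% = DMSO; lower means less RPL19A-GFP as with rapamycin TOR inhibition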
# AGP1 TOR yeast = modulators of TOR pathway AGP1-GFP in S. cerevisiae; S. cerevisiae AGP1-GFP multiplex flow cytometry, 3 h; GFP as percent of DMSO wells; GFP response vs DMSO, % at 10 µM; hit rate 0.02% among 320,000;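 active = GFP response relative to DMSO above a set limit, near screen average plus 3 SD, cut at about 150% in these data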;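 note: median GFP channel fluorescence of the gated AGP1 strain per well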
# CIT2-GFP yeast = yeast TOR pathway CIT2-GFP modulation | S. cerevisiae CIT2-GFP strain, flow cytometry, 3 h; 100 means same as DMSO wells | AID 2029 | hit rate 0.065% among 320,000 | GFP response vs DMSO, % at 10 µM;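 active = GFP response relative to DMSO above a set limit, near the screen mean plus 3 SD, cut at about 150% in these data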;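 note: ratio of well median GFP fluorescence to mean of DMSO wells on the plate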
# LAP4 TOR yeast = modulators of TOR pathway LAP4-GFP in S. cerevisiae; S. cerevisiae LAP4-GFP multiplex, flow cytometry GFP, 3 h; median GFP as percent of DMSO wells; GFP response vs DMSO, % at 10 µM; hit rate 0.34% among 320,000;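 active = GFP response vs DMSO above a set limit, about the screen mean plus 3 SD, cut at about 150% in these data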
# MEP2-GFP yeast = alters MEP2-GFP fluorescence in TOR pathway yeast screen | S. cerevisiae MEP2-GFP strain, flow cytometry GFP, 3 h; 100% = DMSO control level | GFP response vs DMSO, % at 10 µM | hit rate 0.51% among 330,000 | AID 2016;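 active = GFP response versus DMSO above a set limit, roughly screen mean plus 3 SD, cut at about 180% in these data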;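 note: median GFP fluorescence of the barcode-gated MEP2-GFP cells per well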
# LAP4 cherry2 = yeast LAP4-GFP modulation, second cherry pick | S. cerevisiae LAP4-GFP strain, flow cytometry GFP, 3 h | shares compounds with LAP4 TOR yeast | hit rate 20% among 590 | AID 2621 | GFP response vs DMSO, % at 10 µM;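 active = GFP signal as percent of the solvent control above about 150%, meaning raised reporter expression, limit read from the data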;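 note: ratio of well median GFP fluorescence to plate DMSO mean so 100% = DMSO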
# MEP2 cherry2 = second confirmation of modulators of TOR reporter MEP2-GFP in yeast; GFP response vs DMSO, % at 10 µM; hit rate 10% among 590; shares compounds with LAP4 TOR yeast; AID 2622; S. cerevisiae MEP2-GFP strain, flow cytometry GFP, 3 h;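 active = GFP signal above 150% of the solvent control wells, that is a rise of more than half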;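 note: median channel GFP fluorescence of all gated yeast cells per well; ratio of median GFP to plate DMSO average so 100% = DMSO level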
# RPL19A GFP CP2 = second confirmation of modulators of TOR reporter RPL19A-GFP in yeast | shares compounds with LAP4 TOR yeast | S. cerevisiae RPL19A-GFP strain, flow cytometry GFP, 3 h; hits give low values; 100% means same as DMSO wells | GFP response vs DMSO, % at 10 µM | hit rate 3% among 590;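 active = under 65% GFP response relative to DMSO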;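 note: median GFP channel fluorescence per well over the all cells gate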
# CIT2-GFP pick2 = second confirmation of modulators of TOR reporter CIT2-GFP in yeast; shares compounds with LAP4 TOR yeast; S. cerevisiae CIT2-GFP strain, flow cytometry GFP, 3 h; DMSO control wells read 100%; GFP response vs DMSO, % at 10 µM; hit rate 8% among 590;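 active = GFP response vs DMSO above about 150%, limit read from the data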;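 note: median green fluorescence per well over all gated yeast cells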
# AGP1 GFP CP2 = second confirmation of modulators of TOR reporter AGP1-GFP in yeast | shares compounds with LAP4 TOR yeast | S. cerevisiae AGP1-GFP strain, flow cytometry GFP, 3 h | percent response vs DMSO, % at 10 µM | 590 tested, under 10 active | AID 2643;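 active = over 150 percent of DMSO response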;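 note: median GFP channel fluorescence over all cells without mother daughter split; sample median GFP divided by mean DMSO control so 100% equals DMSO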
# Yeast autofluor = yeast s288c autofluorescence artifact, counter-screen. 610 tested, under 10 active. S. cerevisiae s288c, 520 nm autofluorescence, flow cytometry, 3 h; hits give high values; zero means same as solvent-only cells. shares compounds with LAP4 TOR yeast. fluorescence change (kMESF span) at 33 µM;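 active = fluorescence span over the dose series, or activity score, above about 33, limit read from the data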
# s288c autofl DR = counter-screen for autofluorescence of TOR hits in yeast s288c | AID 488829 | S. cerevisiae s288c parental, compound autofluorescence, flow cytometry, 3 h | shares compounds with LAP4 TOR yeast | fluorescence change (span) at 33 µM | 110 tested, under 10 active;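 active = fluorescence change span, or the activity score built from it, above 25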
# TORC1 bypass gr = wildtype yeast growth loss with TORC1 bypass cells unaffected; growth rating (0-3) at 30 µM; S. cerevisiae BY4741 spot growth rating, 48-72 h; hits give low values; shares compounds with LAP4 TOR yeast; 120 tested, under 10 active;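 active = growth rating at most 1 for wild type yeast while the TORC1 bypass strain still grows fully, rated 3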
# An asterisk follows results filed as active; ? = inconclusive; [ ] = remark or other dose. The list is not random: actives were taken first. Their share in the collection is about 0.92%.
SMILES,RPL19A TOR yeast,AGP1 TOR yeast,CIT2-GFP yeast,LAP4 TOR yeast,MEP2-GFP yeast,others
C=CC[C@]12CC=CC(=O)[C@@]1(O)O[C@H](c1ccc(OC)c(OC)c1)[C@H]2C,100.6,98.5,98.0,103.9,100.0,
CC(=O)N1NC(=Nc2ccccc2)SC1(C)C,62.0,79.5,90.0,94.6,132.9,LAP4 cherry2=115.2;MEP2 cherry2=101.3;RPL19A GFP CP2=96.1;CIT2-GFP pick2=96.0;AGP1 GFP CP2=98.1
Cc1ccc(S(=O)(=O)NCCC(=O)NC2CCC(C)CC2)cc1 (stereo unspecified),101.2,102.2,118.0,100.0,107.5,
O=c1c2ccccc2oc2cc(C#CC3(O)CCCCC3)ccc12,100.4,84.0,80.2,153.4*,91.7,LAP4 cherry2=106.2;MEP2 cherry2=113.5;RPL19A GFP CP2=94.8;CIT2-GFP pick2=107.1;AGP1 GFP CP2=93.0
COc1ccc(/C=C/C(=O)C2C(=O)C=C(C)OC2=O)cc1O (stereo unspecified),99.4,96.2,90.5,184.7*,92.0,Yeast autofluor=-0.2
O=C(O)c1ccc(Cl)c(S(=O)(=O)Nc2cccc(C(=O)Nc3cccc(C(F)(F)F)c3)c2)c1,98.5,99.7,91.1,102.7,100.0,
O=C(Oc1c(Cl)cc(Cl)c2cccnc12)c1cccc([N+](=O)[O-])c1,92.2,92.3,107.5,187.4*,94.7,Yeast autofluor=2.44;s288c autofl DR=0.24;TORC1 bypass gr=0
COCCN(C(=O)CNC(=O)c1ccco1)C(C(=O)NC1CCCCC1)c1cccnc1 (stereo unspecified),105.2,100.7,102.1,89.9,101.6,
O=C(C1=NOC(CNc2ncc(C(F)(F)F)cc2Cl)C1)N1CCOCC1 (stereo unspecified),96.0,98.4,101.8,107.5,120.1,
COc1cccc(C(C(=O)NCC2CCCO2)N(C(=O)Cn2nnc3ccccc32)c2ccc(NC(C)=O)cc2)c1 (stereo unspecified),53.5,?,?,78.3,204.4*[may fluoresce violet],
NC(=O)CC(NC(=O)c1cccc(Br)c1)c1ccc(NC2CCN(Cc3ccccc3)CC2)c([N+](=O)[O-])c1 (stereo unspecified),99.1,93.4,91.2,97.8,97.7,
CC(C)[C@@]1(c2ccccc2)ON(c2ccccc2C(F)(F)F)C1=O,99.0,100.4,104.8,109.7,93.6,LAP4 cherry2=105.2;MEP2 cherry2=96.1;RPL19A GFP CP2=102.1;CIT2-GFP pick2=104.3;AGP1 GFP CP2=97.1;Yeast autofluor=-0.2
Fc1ccc(-n2nnc(-c3ncc[nH]3)n2)cc1,102.6,107.3,99.2,97.8,99.5,
CCOCCc1nnc(NC(=O)CS(=O)(=O)c2ccc(C)cc2)s1,99.5,102.7,104.4,88.5,100.5,
CC(=O)Nc1ccc(S(=O)(=O)N2CCCCC2c2cccnc2)cc1 (stereo unspecified),91.6,90.4,72.9,83.6,93.0,
O=C1NC(=S)N/C1=C\c1ccccc1OCc1ccc(C(=O)O)cc1,109.4,103.6,91.1,102.6,103.8,
O=C(Nc1ccc(NC(=O)c2cccs2)cc1)c1cccs1,103.0,100.8,107.9,98.7,99.0,
